In PubChem BioAssay (NCI):
Several values for one entry are separate records, joined by “and”; a condition that tells them apart may be missing. Identical values can stand only once. Compounds without any hit were thinned out: in the full panel of roughly 79,000, 15% have a hit. No stated cut-off is given here; in the data, active means growth inhibition above about 70%; inactive means the rest.

Legend:
[1] = NCI Yeast Anticancer Drug Screen. Data for the rad50 strain (AID 155);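 further: 0% = growth of vehicle-only cultures of the same strain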; settings: S. cerevisiae rad50 strain growth inhibition; at 50.0 µM; active compounds read high
In short: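 Genetically altered yeast (DNA repair pathway); compound treatment; growth inhibition vs vehicle ctrl.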

[2] = NCI Yeast Anticancer Drug Screen. Data for the mec2-1 strain (AID 157); settings: S. cerevisiae mec2-1 strain, at 50.0 µM, active compounds read high
In short: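 Each compound was tested on mec2-1 yeast, a strain altered in DNA damage repair or cell cycle control. Growth inhibition is reported relative to vehicle.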

[3] = NCI Yeast Anticancer Drug Screen. Data for the sgs1 mgt1 strain (AID 161);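 further: 0% = growth of cultures given vehicle only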; settings: S. cerevisiae sgs1 mgt1 strain, at 50.0 µM, active compounds read high
In short: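 Mutant yeast exposed to compound; growth scored against vehicle-only wells.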

[4] = NCI Yeast Anticancer Drug Screen. Data for the cln2 rad14 strain (AID 165);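 further: 0% = growth equal to vehicle treated cultures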; settings: S. cerevisiae cln2 rad14 strain, at 50.0 µM, active compounds read high
In short: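 Test compounds were added to cln2 rad14 yeast cultures; inhibition of growth was then determined by comparison with vehicle treatment.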

[5] = NCI Yeast Anticancer Drug Screen. Data for the bub3 strain (AID 167); settings: S. cerevisiae bub3 mutant strain, at 50.0 µM, active compounds read high
In short: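 Yeast carrying a defined mutation is treated with each compound, and growth is compared with that of vehicle-exposed cells to give inhibition.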

[6] = NCI Yeast Anticancer Drug Screen. Data for the mlh1 rad18 strain (AID 175); settings: S. cerevisiae mlh1 rad18 strain growth inhibition; at 50.0 µM; active compounds read high
In short: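 Inhibition values reflect reduced growth of mutant yeast versus vehicle-treated controls following compound exposure; the mutations affect DNA damage repair.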

Measured: growth inhibition

CC(C)C(=O)OCC1CCCN2CCCCC12 (stereo not given)
inactive: [1] 26.9% | [2] 26.4% | [3] 11.9% | [4] 19.2% | [5] 30.3% | [6] -35.2%

NS(=O)(=O)c1ccc([As](=O)(O)O)cc1
inactive: [1] -1.1% | [2] -3.85% | [3] 5% | [4] -45.5% | [5] 12.2% | [6] -15.7%

COc1cc[c]([Pb]([c]2ccc(Cl)cc2)([c]2ccc(Cl)cc2)[c]2ccc(OC)cc2)cc1
inactive: [1] -13.4% | [2] -8.95% | [3] -1.1% | [4] -25.7% | [5] -4.25% | [6] 16.2%

COc1ccccc1N
inactive: [1] -2.9% | [2] 1.25% | [3] 4.3% | [4] -8.05% | [5] -9.45% | [6] -17.4%

O=C(Nc1ccc([As](=O)(O)O)cc1)Nc1cccc(Cl)c1Cl
inactive: [1] 37.9% | [2] 36.3% | [3] -8% | [4] 0.3% | [5] 44.1% | [6] 34.9%

CC(=O)O.CC(=O)O.CC(=O)O.CC(=O)O.[Cu].[Cu]
inactive: [1] 36.9% | [2] 20.2% | [3] 56.5% | [4] -53.6% | [5] 26.9% | [6] 40.8%

O=C=Nc1ccccc1Cl
inactive: [1] 12.5% | [2] 3.1% | [3] -1.15% | [4] 5.45% | [5] 4.2% | [6] 5.15%

CCCCC(=O)O.[Ni]
inactive: [1] -11.2% | [2] -2.65% | [3] -9.7% | [4] -32% | [5] -30.9% | [6] -14.1%

CN1CC(C(=O)NO)C=C2c3cccc4[nH]cc(c34)CC21 (stereo not given)
inactive: [1] 8.8% | [2] 42.5% | [3] 23.5% | [4] -3.7% | [5] 41.5% | [6] 14.4%

O=C([CH-]C(=O)C(F)(F)F)c1ccco1.O=C([CH-]C(=O)C(F)(F)F)c1ccco1.O=C([CH-]C(=O)C(F)(F)F)c1ccco1.[Ru+3]
inactive: [1] 8.2% | [2] -11% | [3] -19.6% | [4] -11.6% | [5] 1.95% | [6] 11.7%

CCN(CC)CC(=O)c1ccccc1
inactive: [1] -24.1% | [2] -8.85% | [3] -21.2% | [4] 9.45% | [5] 3.15% | [6] -45.7%

OC(c1ccccc1)C(NC1CCCCC1)c1ccccc1 (stereo not given)
inactive: [1] -4.5% | [2] -18.6% | [3] -0.75% | [4] -24.2% | [5] -6.3% | [6] -56%

CC(=O)OC1CC2(C)C3(CO3)C1OC1C=C(C)C(=O)C(O)C12CO (stereo not given)
inactive: [1] -10.4% | [2] -3.95% | [3] 2.75% | [4] 26.5% | [5] 8.7% | [6] 11.3%

S=c1sc(-c2ccc(Cl)cc2)c[se]1
inactive: [1] 4.45% | [2] 3.85% | [3] -13.3% | [4] -33.2% | [5] 1.7% | [6] -5.05%

[CH3][Sb]([CH3])([CH3])([O]C(=O)C(Cl)Cl)[O]C(=O)C(Cl)Cl
inactive: [1] 10.1% | [2] -7.15% | [3] 15.3% | [4] -22.6% | [5] -1.7% | [6] 2.9%

CCCCCCCCCCBr
inactive: [1] 30.4% | [2] 17.2% | [3] -12.4% | [4] 25.1% | [5] 17.1% | [6] -37.6%

C[CH2][Sn]([c]1ccccc1)[c]1ccccc1
inactive: [1] 33.1% | [2] 39.2% | [3] 40.3% | [4] 3.65% | [5] 35.5% | [6] 47.1%

O=P(O)(O)CCCP(=O)(O)O.[Zn+2]
inactive: [1] -10.9% | [2] -27.4% | [3] -7.05% | [4] -6.1% | [5] -12.7% | [6] 29.1%

CC1(C)SC2C(NC(=O)COc3ccccc3)C(=O)N2C1C(=O)O (stereo not given) (tested in a mixture with another compound)
inactive: [1] -3.75% | [2] 8.1% | [3] 2.3% | [4] -24.4% | [5] -2.15% | [6] 10%

O=c1cc[cH-]o1.[C-]#[O+].[C-]#[O+].[C-]#[O+].[C-]#[O+].[C-]#[O+].[C-]#[O+].[CH-]=O.[Co+2].[Co]
inactive: [1] -14.5% and -3.2% | [2] -4.15% and 4.75% | [3] 0.5% and -6.75% | [4] -10.5% and 6.25% | [5] -8.4% and 21.8% | [6] 9.6% and 4.05%
